Compound activity (PubChem)
An excerpt weighted towards active compounds, which were near 7.3% of everything screened.
VACV mCherry inh – qHTS for Stage-Specific Inhibitors of Vaccinia Orthopoxvirus: mCherry Reporter Primary qHTS | AID 720579, 2013 | 0.63% of 310,000 active | Vaccinia virus mCherry reporter infection, fluorescence | Potency, µM (titrated, usually from 36.5 µM), inactives show top-dose activity change, negative = inhibition, usual class: inhibitors; calls by dose curve; tested in A549 cells; further: potency means the concentration at half of the fitted maximal effect; nearly all actives have a fitted effect of over 35% in size
HCMV antiviral – qHTS Assay for inhibitors of the human cytomegalovirus (HCMV) | HFF cells, HCMV-luciferase reporter, 72 h; active compounds read low | activity change, negative = inhibition, % at 57.5 µM | 4.5% of 410,000 active; in the data active means activity change below about -60%; inconclusive means no clear call, values can overlap the other calls; inactive means above about -39%
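Compounds were evaluated in HFFs infected with an HCMV luciferase reporter virus (MOI 1 PFU/cell). Luciferase in lysates collected 72 h post infection served as the replication measure.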
HCV inhibitor – qHTS Assay for Inhibitors of Hepatitis C Virus (HCV); Huh7.5.1 HCVcc-Cre infection, luciferase reporter, 44 h; Potency, µM (titrated, usually from 41.8 µM), without a hit: top-dose activity change, negative = inhibition, actives largely listed as inhibitors; 3.4% of 340,000 active; AID 651820, 2012; active means well fitted inhibition curve with a large enough effect; inconclusive means small, poorly fitted or top-dose-only effect, or another doubt; inactive means no such curve, though single readings can be large or run the other way; further: potency means the concentration at half of the fitted maximal effect
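A cell-based infection assay in which seeded cells (1,000 per well) receive test compound after 4 h, are inoculated with HCVcc-Cre at approximately 0.5 moi, and are incubated 44 h before luminescence detection.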
FMDV inh – High Throughput Screening for Foot and Mouth Disease Virus Antivirals; FMDV antiviral cell-based qHTS; Potency, µM (highest dose often 57.9 µM), for inactives: at the top dose activity change, negative = inhibition, actives largely listed as inhibitors; 1.2% of 410,000 active; AID 1159524, 2015; calls by dose curve; tested in HEK293T cells; further: read-out not given here; potency means the concentration at half of the fitted maximal effect; nearly all actives have a fitted effect of over 45% in size
Vaccinia Venus – qHTS for Stage-Specific Inhibitors of Vaccinia Orthopoxvirus: Venus Reporter Primary qHTS | Potency, µM (highest dose often 36.5 µM), inactives show at the top dose activity change, negative = inhibition, hits mostly inhibitors | AID 720580, 2013 | 0.46% of 330,000 active | Vaccinia virus Venus reporter expression, fluorescence; calls by dose curve; tested in A549 cells; further: potency means the concentration at half of the fitted maximal effect; nearly all actives have a fitted effect of over 30% in size
* = called active by the depositor; i = inactive; ? = inconclusive; . = no result shown; [ ] = remark or other dose. On the % scale 0 is the no-effect control and ±100 the full control effect.

SMILES	VACV mCherry inh	HCMV antiviral	HCV inhibitor	FMDV inh	Vaccinia Venus
Cn1c(C(=O)NCc2ccccc2F)cc2oc3ccccc3c21	?	-63*	.	25%	11%
Cc1oc2ccc(O)c(CN3CCOCC3)c2c1C(=O)Nc1ccc(C(C)C)cc1	-19%	28	.	-14%	-11%
COCCCNC(=O)Cn1c(=O)nc(-c2ccccc2)c2ccccc21	-11%	4	.	16%	-4%
CCN(c1ccc(NC(=O)c2ccc(N3CCCC3=O)cc2)cc1)C(C)C	-29%	-70*	?	?	-13%
Cc1ccc(C)c(C(=O)COc2ccccc2[N+](=O)[O-])c1	0%	-7	-3%	6%	-7%
CC1C(=O)OC2C(O)C34C5CC(C(C)(C)C)C36C(OC(=O)C6O)OC4(C(=O)O5)C12O (configuration not stated)	.	.	.	-16%	.
C[C@H](CO)N1C[C@H](C)[C@@H](CN(C)Cc2ccc(-c3ccccc3)cc2)Oc2ncc(C#C[C@@H](C)O)cc2C1=O	?	6	.	2%	-30%
COc1ccc2c(c1)c(C(C)=O)c(C)n2-c1ccccc1	-10%	-1	?	.	0%
O=C(NCc1cccs1)c1cc(-c2ccccc2)nc2ccccc12	i	-32	?	-3%	-6%
COc1ccc(S(=O)(=O)NC(=O)C2(C)CCN2C(=O)CC2CCCC2)cc1 (configuration not stated)	-2%	6	.	-10%	-8%
CCOC(=O)C1CCN(Cc2cccc(Oc3ccc(Cl)cc3)c2)CC1	.	2	-6%	-21%	.
COc1cc(/C=C/C(=O)C2C(=O)C=C(C)OC2=O)cc(OC)c1O (configuration not stated)	58%	-90*	?	18µM*	82%
CCCn1c(=N)n(CC(=O)c2ccc(Cl)cc2)c2ccccc21	?	-83*	13µM*	12%	-15%
Cc1ccc(-n2nc3c(=O)n(CCCC(=O)NCc4ccc(Cl)cc4)nc(C)c3c2C)cc1	.	-23	26%	-21%	.
O=C(Nc1cccnc1)c1ccccc1-c1ccccc1	.	-60*	-6%	8%	.
O=C(NCCc1ccc(F)cc1)Nc1ccc([N+](=O)[O-])cc1	i	-14	?	2%	-19%
COc1ccc(CNC(=O)Cn2cnc3c(NCc4ccccc4)ncnc32)cc1	?	-3	-11%	-17%	-24%
CCN(C(=O)c1cc2c(s1)-c1ccccc1OC2)c1cc(OC)ccc1OC	-12%	5	13µM*	0%	-4%
O=C(/C=C/c1cccs1)Nc1ccc(N2CCOCC2)c(S(=O)(=O)Nc2cc(Cl)ccc2Cl)c1	-15%	-11	?	37%	-13%
O=[N+]([O-])c1ccc(/C=N/Nc2nc(N3CCCCC3)nc(N3CCCCC3)n2)o1	.	-30	14µM*	-29%	.
CC1(c2ccc(Cl)cc2)CC(C)(C)N(C(=O)c2cccc(F)c2)c2ccccc21 (configuration not stated)	-14%	-65*	.	-6%	-14%
Cn1c(=O)c2c(nc(NCC3CCCC(CN)C3)n2Cc2ccc(Cl)cc2Cl)n(C)c1=O (configuration not stated)	.	-99*	11µM*	-14%	.
COc1ccc(-n2c(CCNC(=O)c3ccccc3C(F)(F)F)nnc2SC)cc1	2%	.	.	0%	22%
C/C(CC(=O)Nc1ccc(Cl)c(C(F)(F)F)c1)=N\NC(=O)c1cnccn1	?	-23	?	-8%	-20%
OC(CCCN1CCCCC1)(c1ccccc1)c1ccc(C(F)(F)F)cc1 (configuration not stated)	?	2	11µM*	-11%	-17%
SMILES	VACV mCherry inh	HCMV antiviral	HCV inhibitor	FMDV inh	Vaccinia Venus
COCCN(CCOC)c1ncnc2c1c(-c1ccccc1)cn2-c1ccc(C)c(Cl)c1	-11%	?	.	-28%	-13%
CCOc1ccccc1NC(=O)CSc1nc2cc(O)ccc2c(=O)n1-c1ccc(OC)c(OC)c1	.	-72*	11µM*	?	.
c1ccc2nccnc2c1	11µM*	.	.	.	3.5µM*
Cc1cc(C)cc(NC(=O)CSc2nccn2C2CCCC2)c1	-16%	36	.	13%	-10%
CCCn1c(=N)n(CC(=O)OCC)c2ccccc21	.	-16	12%	-7%	-14%
CCCN(CCC)C(=O)c1oc2ccccc2c1NC(=O)Cc1cccc(OC)c1	.	-5	11µM*	-9%	.
Cc1c(C)n(CCc2ccccc2)c2ncnc(NCCCN(C)C)c12	7.1µM*	?	?	-23%	?
COCCCNc1nc2c(c(=O)n(C)c(=O)n2C)n1Cc1cccc(OC)c1	.	22	?	?	-30%
Cc1ccc(N(C)/N=C/c2ccc(Cl)cc2Cl)nn1	.	-68*	1%	49%	.
CN(CC(=O)Nc1ccc(Cl)cc1)c1ccc(S(=O)(=O)N2CCCCC2)cc1[N+](=O)[O-]	-15%	-68*	13µM*	?	?
C/C(CC(=O)Nc1ccc(Cl)c(C(F)(F)F)c1)=N\NC(=O)c1cccc(O)c1	-14%	-15	-13%	-18%	-5%
Cc1ccc2nc(CSc3nc(C)nc4c3oc3ccccc34)[nH]c2c1	.	13	.	-29%	.
O=C(Nc1ccc(N2CCCCC2)c(S(=O)(=O)Nc2ccccc2Cl)c1)c1cccnc1	-1%	-29	13µM*	-6%	-7%
Cn1cnc([N+](=O)[O-])c1Cl	-4%	12	?	?	-20%
CCOc1ccc(-n2nc3ccc(NC(=O)c4ccc5c(c4)OCCO5)cc3n2)cc1	-13%	-71*	6.3µM*	.	-12%
N#C/C(=C/c1ccc(Sc2nc3ccccc3[nH]2)o1)c1cccc(F)c1	.	-103*	?	?	.
CC(C)(O)C1C2OC(=O)C1[C@]1(O)CC3O[C@@]34C(=O)OC2[C@@]14C (some centres not stated)	i	.	.	-1%	-15%
Cc1ccc(NCc2ccccc2O)cc1	.	24	?	41%	.
COc1ccc(-n2c(SCC(=O)NCC3CCCO3)nc3ccccc3c2=O)cc1Cl (configuration not stated)	i	-67*	.	-11%	-19%
CC(=O)Oc1cc2c(C(=O)NCCCN3CCOCC3)c(C)oc2c2ccccc12	i	18	11µM*	-22%	-17%
CCOC(=O)Nc1ccc2c(CN(C)Cc3ccc(F)cc3)cc(=O)oc2c1	10%	-92*	-13%	12%	11%
O=c1[nH]c2ccccc2n1C1CCN(C(CCc2ccccc2)c2nnnn2C2CCCC2)CC1 (configuration not stated)	?	-102*	.	35µM*	?
COc1ccc(C(=O)N2c3ccc(C)cc3C(C)(c3ccccc3)CC2(C)C)cc1 (configuration not stated)	-13%	-71*	.	?	-10%
O=C(Nc1ccc2c(c1)OCCO2)c1cccc2nc3ccccc3nc12	.	-92*	?	?	.
